L3MBTL1 block: L3MBTL1 (human) inhibition. AlphaScreen L3MBTL1–H3K9me1 peptide binding. Potency, µM (doses to about 57.1 µM), hits mostly inhibitors. 0.66% of 230,000 active. AID 485360; note: nearly all actives have a fitted effect of over 60% in size
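First, the protein-peptide complex forms for 30 min at room temperature (L3MBTL1 50 nM, biotinylated H3K9me1 peptide 75 nM). Next, compounds are pin-transferred and incubated 30 min. Finally, AlphaScreen beads are added and read after 30 min.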
BLM helicase inh: inhibitors of human Bloom syndrome helicase BLM | P54132 | 0.2% of 350,000 active | Potency, µM (titrated, usually from 56.1 µM), usual class: inhibitors | recombinant BLM DNA unwinding, fluorescence dequenching; note: nearly all actives have a fitted effect of over 35% in size
RECQ1 inh-1: inhibitors of human RECQ1 DNA helicase | P46063 | RECQ1 DNA unwinding, red fluorescence kinetic read | Potency, µM (titrated, usually from 57.3 µM), hits mostly inhibitors | 0.54% of 240,000 active | AID 2549; note: nearly all actives have a fitted effect of over 30% in size
Target sequence (P46063 whole entry, looked up): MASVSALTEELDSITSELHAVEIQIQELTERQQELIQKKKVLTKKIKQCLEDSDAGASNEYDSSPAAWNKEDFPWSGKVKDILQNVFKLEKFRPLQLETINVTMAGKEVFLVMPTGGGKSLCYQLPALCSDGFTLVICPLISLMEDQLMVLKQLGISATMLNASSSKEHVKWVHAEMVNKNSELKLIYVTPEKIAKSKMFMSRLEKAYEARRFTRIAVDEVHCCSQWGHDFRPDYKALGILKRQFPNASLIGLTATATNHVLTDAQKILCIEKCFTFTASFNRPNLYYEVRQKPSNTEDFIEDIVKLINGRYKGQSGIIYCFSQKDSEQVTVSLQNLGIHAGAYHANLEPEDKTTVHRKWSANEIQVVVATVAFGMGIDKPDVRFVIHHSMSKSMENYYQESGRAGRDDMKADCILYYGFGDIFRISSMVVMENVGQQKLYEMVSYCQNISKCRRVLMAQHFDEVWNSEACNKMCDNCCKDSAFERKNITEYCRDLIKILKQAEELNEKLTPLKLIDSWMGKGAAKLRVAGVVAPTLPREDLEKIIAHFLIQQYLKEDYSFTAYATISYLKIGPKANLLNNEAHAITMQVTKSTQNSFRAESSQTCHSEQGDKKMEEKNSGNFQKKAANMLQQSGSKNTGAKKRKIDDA
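50 nM RECQ1T1 preincubated 15 min with compound in Tris pH 8.0 buffer with MgCl2, DTT, Tween-20 and 2.5 ug/ml poly(dI-dC); started with 200 nM TAMRA/BHQ-2 forked duplex and 2 mM ATP. Unwinding read as fluorescence (525/598 nm), two reads 2 h apart.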
FEN1 inhibitor: human FEN1 inhibition. P39748. Recombinant FEN1 flap cleavage, fluorescence, 15 min. Potency, µM (top dose mostly 114 µM), most hits filed as inhibitors. 0.35% of 390,000 active. AID 588795; note: nearly all actives have a fitted effect of over 65% in size
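Enzyme 10 nM, 15 min RT preincubation with compound; start with substrate 50 nM final; reads at 0 and 15 min; qHTS titration, four-parameter Hill fit.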
WRN helicase inh: blocks human WRN helicase. Q14191. WRN helicase unwinding, fluorescent forked duplex, kinetic. Potency, µM (top dose mostly 114 µM), actives largely listed as inhibitors. 0.46% of 360,000 active; note: nearly all actives have a fitted effect of over 55% in size
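Kinetic red-fluorescence monitoring (525/598 nm) tracks WRN helicase activity after 100 nM fluorophore-quencher forked duplex and 2 mM ATP are added to 20 nM enzyme pretreated 15 min at room temperature with compound.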
RECQ1 inh conf: confirmation of human RECQ1 helicase inhibitors | shares compounds with RECQ1 inh-1 | RECQ1 helicase DNA unwinding, fluorescence | Potency, µM (series often up to 229 µM), hits mostly inhibitors | 28% of 610 active; note: nearly all actives have a fitted effect of over 45% in size
ADP FP counter: displaces ADP in a fluorescence polarization counter-screen for RECQ1 hits. shares compounds with RECQ1 inh-1. ADP fluorescence polarization displacement counterscreen. Potency, µM (titrated, usually from 228 µM), usual class: inhibitors. 27% of 530 active. AID 2711; note: nearly all actives have a fitted effect of over 45% in size
RECQ1 inh-2: blocks human RECQ1 DNA unwinding; recombinant RECQ1 DNA unwinding, red fluorescence; AID 504841; shares compounds with RECQ1 inh-1; Potency, µM (highest dose often 119 µM), hits mostly inhibitors; 15% of 1,100 active; note: nearly all actives have a fitted effect of over 50% in size
Large screens that a line does not name were inactive (follow-up assays come after a bar, where shown). Compounds with a hit are over-represented: about 0.99% of the library has one in this group of screens. Calls come from the whole dose curve; as a rule, active = well fitted curve in the direction sought with a large enough effect; inconclusive = small, poorly fitted or top-dose-only effect, or another doubt; inactive = no such curve, though single readings can be large; an effect the other way counts as inactive or inconclusive.

COCCN1C(=O)C(=O)/C(=C(/O)c2ccc(S(=O)(=O)N3CCOCC3)cc2)C1c1cccc(O)c1 (centres undefined)	none | RECQ1 inh conf inactive | ADP FP counter inactive
O=C1C=CC2=C3c4cc(O)c(O)cc4C[C@@]3(O)COC2=C1	RECQ1 inh-1 20µM (no result: L3MBTL1 block, FEN1 inhibitor, WRN helicase inh) | RECQ1 inh-2 25µM
Cc1ccc(S(=O)(=O)/N=C2/NC(=O)/C(=C/c3ccccc3)S2)cc1	none
O=C1/C(=C/c2ccc(Br)cc2)Oc2cc(O)ccc21	none (no result: L3MBTL1 block, RECQ1 inh-1)
COc1cc(C2NCC(c3ccc(Cl)cc3Cl)c3c2[nH]c2ccccc32)cc(OC)c1OC (centres undefined)	RECQ1 inh-1 inconclusive | RECQ1 inh-2 inactive
CC(=O)Oc1ccc(C(=O)[C@H]2[C@H]3C(=O)N(c4ccc5ccccc5c4)C(=O)[C@H]3[C@@H]3C=CC=NN32)cc1	RECQ1 inh-1 32µM | RECQ1 inh-2 inconclusive
C/C(=N\NC(=O)c1cnccn1)c1ccc([N+](=O)[O-])cc1	none
O=C(CSc1nc2ccccc2[nH]1)N1c2ccccc2Sc2ccccc21	RECQ1 inh-1 inconclusive | RECQ1 inh-2 inconclusive
COc1ccc(C(=O)NCCCN2CCOCC2)cc1S(=O)(=O)N1CCCc2ccccc21	RECQ1 inh-1 40µM (no result: L3MBTL1 block) | RECQ1 inh-2 inactive
CCOC(=O)c1c(CSc2ccccc2)n(C)c2cc(Br)c(OC)c(O)c12	none (no result: RECQ1 inh-1)
O=C(CCc1nc2ccccc2s1)NC1CCOC1=O (centres undefined)	L3MBTL1 block inconclusive, RECQ1 inh-1 inconclusive | RECQ1 inh-2 inconclusive
COc1ccc(/C=C2\SC(N)=NC2=O)cc1	none (no result: RECQ1 inh-1)
COc1ccccc1N1C(=O)[C@@H]2[C@H](C1=O)[C@H](C(=O)c1ccc(OC(C)=O)cc1)N1N=CC=C[C@@H]21	none
COc1cccc(NC(=O)C(c2ccccc2)N2CCN(c3ccccn3)CC2)c1 (centres undefined)	none (no result: L3MBTL1 block)
Cn1cnc([N+](=O)[O-])c1Oc1cccc2ccccc12	RECQ1 inh-1 5µM | RECQ1 inh-2 inactive
CCC(c1nnc(SCc2nc3ccccc3s2)n1Cc1ccccc1)N(C)C (centres undefined)	none
Cc1ccc(S(=O)(=O)/N=C2/NC(=O)/C(=C\c3ccco3)S2)cc1	RECQ1 inh-1 inconclusive | RECQ1 inh-2 inactive
CC(=O)Nc1ccc(S(=O)(=O)/N=C2/NC(=O)/C(=C\c3ccco3)S2)cc1	RECQ1 inh-1 inconclusive (no result: L3MBTL1 block) | RECQ1 inh-2 inactive
Cc1cccc(Oc2cc([N+](=O)[O-])cc3c2C(=O)Nc2ccccc2O3)c1	L3MBTL1 block inconclusive
CCOc1ccc(Oc2c(C)oc3cc(O)ccc3c2=O)cc1	none
Cc1ccc(Oc2nc3ccccn3c(=O)c2/C=C(\C#N)C(=O)Nc2c(C)n(C)n(-c3ccccc3)c2=O)c(C)c1	none | RECQ1 inh conf inactive | ADP FP counter inactive
OC(CNCc1ccco1)Cn1c2ccccc2c2ccccc21 (centres undefined)	none
Cc1nc2ccc(C(=O)Nc3cccc([N+](=O)[O-])c3)cc2s1	RECQ1 inh-1 inconclusive | RECQ1 inh-2 inactive
CCSC1=NSC2=NC(=O)/C(=C\c3coc4ccccc4c3=O)C(=N)N12	FEN1 inhibitor inconclusive, WRN helicase inh inconclusive
COc1cc(/C=C(\C#N)c2nc3ccccc3s2)cc([N+](=O)[O-])c1O	BLM helicase inh inconclusive, RECQ1 inh-1 inconclusive, FEN1 inhibitor inconclusive, WRN helicase inh inconclusive | RECQ1 inh-2 35µM
Cc1nnc(SCC(=O)Nc2cc(S(=O)(=O)N3CCOCC3)ccc2N2CCCC2)s1	none (no result: L3MBTL1 block, BLM helicase inh, RECQ1 inh-1)
CCOC(=O)C1CN(S(=O)(=O)c2cccc(C(F)(F)F)c2)c2cc(CC(=O)OC)ccc2O1 (centres undefined)	RECQ1 inh-1 40µM | RECQ1 inh-2 inactive
COc1ccccc1-c1nc(NC2CC2)c2ccccc2n1	none (no result: L3MBTL1 block, FEN1 inhibitor, WRN helicase inh)
O=C(Nc1ncc(Cc2cc(Cl)ccc2Cl)s1)c1ccc([N+](=O)[O-])cc1	none
COc1ccc(NC(=O)C2CCN(S(=O)(=O)c3ccc4c(c3)NC(=O)C(C)S4)CC2)cc1 (centres undefined)	none (no result: L3MBTL1 block, RECQ1 inh-1)
CC(C)(C)C1CCC(C(=O)OCC(=O)c2ccc[nH]2)CC1 (centres undefined)	RECQ1 inh-1 inconclusive | RECQ1 inh-2 inactive
Cc1[nH]c2ccc(-c3nnc(SCC(=O)N4CCCc5ccccc54)o3)cc2c1C	none
COC(=O)C1C(=O)C2=C(CC1C)NC(C)=C(C(=O)OCCOc1ccccc1)C2c1ccc(C)o1 (centres undefined)	none
COC(=O)C1(Cc2ccc(O)cc2)OC(=O)C(O)=C1c1ccc(O)cc1 (centres undefined)	RECQ1 inh-1 inconclusive, FEN1 inhibitor inconclusive, WRN helicase inh inconclusive (no result: L3MBTL1 block) | RECQ1 inh-2 20µM
COCCN1C(=O)C(=O)/C(=C(/O)c2ccc(S(=O)(=O)N3CCOCC3)cc2)C1c1cccc(OC)c1 (centres undefined)	none (no result: L3MBTL1 block, RECQ1 inh-1)
COc1ccccc1Oc1nc2ccccn2c(=O)c1/C=C(\C#N)C(=O)Nc1c(C)n(C)n(-c2ccccc2)c1=O	none | RECQ1 inh conf inactive | ADP FP counter inactive
COC(=O)C(NS(=O)(=O)c1ccccc1Br)C(C)C (centres undefined)	none (no result: L3MBTL1 block)
Oc1cccc(C=Nc2cccc3ccccc23)c1O	L3MBTL1 block inconclusive, FEN1 inhibitor inconclusive (no result: RECQ1 inh-1)
CCN(CC)S(=O)(=O)c1ccc(OC)c(NC(=O)/C=C/c2ccco2)c1	RECQ1 inh-1 25µM | RECQ1 inh-2 inactive
N#C/C(=C\c1c[nH]c2ccccc12)C(=O)NC1CCCC1	none (no result: RECQ1 inh-1)
C=CCn1c(NC(=O)c2ccc(Br)o2)c(S(=O)(=O)c2ccccc2)c2nc3ccccc3nc21	L3MBTL1 block inconclusive, BLM helicase inh inconclusive, RECQ1 inh-1 inconclusive, WRN helicase inh inconclusive | RECQ1 inh-2 inactive
O=C1/C(=C\c2ccc(O)c(O)c2)Oc2cc(O)ccc21	RECQ1 inh-1 20µM (no result: L3MBTL1 block, FEN1 inhibitor, WRN helicase inh) | RECQ1 inh-2 56µM
CCOC(=O)C1CCCN(CC(=O)/C=C2/N(C)c3ccccc3C2(C)C)C1 (centres undefined)	none
Cc1c(C)n(C(=O)CSc2nc3ccccc3[nH]2)c2ccccc12	RECQ1 inh-1 8.9µM, WRN helicase inh inconclusive (no result: L3MBTL1 block) | RECQ1 inh conf 50µM | ADP FP counter inactive | RECQ1 inh-2 35µM
COc1ccccc1N1CCN(c2ncc3c(n2)CCN(Cc2ccccc2C)C3)CC1	none (no result: L3MBTL1 block, RECQ1 inh-1, WRN helicase inh)

High-throughput results (PubChem)
